Assay outcomes deposited in PubChem by University of Kansas High Throughput Screening Laboratory.
mHTT-CaM PPI inh: inhibitors of human mutant huntingtin-calmodulin interaction. AID 1671202. 3.6% of 190,000 active. inhibition, % at 15 µM. P42858. AlphaScreen His-mHTT/GST-CaM binding, luminescence;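 further: 0% = both proteins with DMSO and 100% = one protein alone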
Target sequence (P42858 whole entry, looked up, stated change not applied): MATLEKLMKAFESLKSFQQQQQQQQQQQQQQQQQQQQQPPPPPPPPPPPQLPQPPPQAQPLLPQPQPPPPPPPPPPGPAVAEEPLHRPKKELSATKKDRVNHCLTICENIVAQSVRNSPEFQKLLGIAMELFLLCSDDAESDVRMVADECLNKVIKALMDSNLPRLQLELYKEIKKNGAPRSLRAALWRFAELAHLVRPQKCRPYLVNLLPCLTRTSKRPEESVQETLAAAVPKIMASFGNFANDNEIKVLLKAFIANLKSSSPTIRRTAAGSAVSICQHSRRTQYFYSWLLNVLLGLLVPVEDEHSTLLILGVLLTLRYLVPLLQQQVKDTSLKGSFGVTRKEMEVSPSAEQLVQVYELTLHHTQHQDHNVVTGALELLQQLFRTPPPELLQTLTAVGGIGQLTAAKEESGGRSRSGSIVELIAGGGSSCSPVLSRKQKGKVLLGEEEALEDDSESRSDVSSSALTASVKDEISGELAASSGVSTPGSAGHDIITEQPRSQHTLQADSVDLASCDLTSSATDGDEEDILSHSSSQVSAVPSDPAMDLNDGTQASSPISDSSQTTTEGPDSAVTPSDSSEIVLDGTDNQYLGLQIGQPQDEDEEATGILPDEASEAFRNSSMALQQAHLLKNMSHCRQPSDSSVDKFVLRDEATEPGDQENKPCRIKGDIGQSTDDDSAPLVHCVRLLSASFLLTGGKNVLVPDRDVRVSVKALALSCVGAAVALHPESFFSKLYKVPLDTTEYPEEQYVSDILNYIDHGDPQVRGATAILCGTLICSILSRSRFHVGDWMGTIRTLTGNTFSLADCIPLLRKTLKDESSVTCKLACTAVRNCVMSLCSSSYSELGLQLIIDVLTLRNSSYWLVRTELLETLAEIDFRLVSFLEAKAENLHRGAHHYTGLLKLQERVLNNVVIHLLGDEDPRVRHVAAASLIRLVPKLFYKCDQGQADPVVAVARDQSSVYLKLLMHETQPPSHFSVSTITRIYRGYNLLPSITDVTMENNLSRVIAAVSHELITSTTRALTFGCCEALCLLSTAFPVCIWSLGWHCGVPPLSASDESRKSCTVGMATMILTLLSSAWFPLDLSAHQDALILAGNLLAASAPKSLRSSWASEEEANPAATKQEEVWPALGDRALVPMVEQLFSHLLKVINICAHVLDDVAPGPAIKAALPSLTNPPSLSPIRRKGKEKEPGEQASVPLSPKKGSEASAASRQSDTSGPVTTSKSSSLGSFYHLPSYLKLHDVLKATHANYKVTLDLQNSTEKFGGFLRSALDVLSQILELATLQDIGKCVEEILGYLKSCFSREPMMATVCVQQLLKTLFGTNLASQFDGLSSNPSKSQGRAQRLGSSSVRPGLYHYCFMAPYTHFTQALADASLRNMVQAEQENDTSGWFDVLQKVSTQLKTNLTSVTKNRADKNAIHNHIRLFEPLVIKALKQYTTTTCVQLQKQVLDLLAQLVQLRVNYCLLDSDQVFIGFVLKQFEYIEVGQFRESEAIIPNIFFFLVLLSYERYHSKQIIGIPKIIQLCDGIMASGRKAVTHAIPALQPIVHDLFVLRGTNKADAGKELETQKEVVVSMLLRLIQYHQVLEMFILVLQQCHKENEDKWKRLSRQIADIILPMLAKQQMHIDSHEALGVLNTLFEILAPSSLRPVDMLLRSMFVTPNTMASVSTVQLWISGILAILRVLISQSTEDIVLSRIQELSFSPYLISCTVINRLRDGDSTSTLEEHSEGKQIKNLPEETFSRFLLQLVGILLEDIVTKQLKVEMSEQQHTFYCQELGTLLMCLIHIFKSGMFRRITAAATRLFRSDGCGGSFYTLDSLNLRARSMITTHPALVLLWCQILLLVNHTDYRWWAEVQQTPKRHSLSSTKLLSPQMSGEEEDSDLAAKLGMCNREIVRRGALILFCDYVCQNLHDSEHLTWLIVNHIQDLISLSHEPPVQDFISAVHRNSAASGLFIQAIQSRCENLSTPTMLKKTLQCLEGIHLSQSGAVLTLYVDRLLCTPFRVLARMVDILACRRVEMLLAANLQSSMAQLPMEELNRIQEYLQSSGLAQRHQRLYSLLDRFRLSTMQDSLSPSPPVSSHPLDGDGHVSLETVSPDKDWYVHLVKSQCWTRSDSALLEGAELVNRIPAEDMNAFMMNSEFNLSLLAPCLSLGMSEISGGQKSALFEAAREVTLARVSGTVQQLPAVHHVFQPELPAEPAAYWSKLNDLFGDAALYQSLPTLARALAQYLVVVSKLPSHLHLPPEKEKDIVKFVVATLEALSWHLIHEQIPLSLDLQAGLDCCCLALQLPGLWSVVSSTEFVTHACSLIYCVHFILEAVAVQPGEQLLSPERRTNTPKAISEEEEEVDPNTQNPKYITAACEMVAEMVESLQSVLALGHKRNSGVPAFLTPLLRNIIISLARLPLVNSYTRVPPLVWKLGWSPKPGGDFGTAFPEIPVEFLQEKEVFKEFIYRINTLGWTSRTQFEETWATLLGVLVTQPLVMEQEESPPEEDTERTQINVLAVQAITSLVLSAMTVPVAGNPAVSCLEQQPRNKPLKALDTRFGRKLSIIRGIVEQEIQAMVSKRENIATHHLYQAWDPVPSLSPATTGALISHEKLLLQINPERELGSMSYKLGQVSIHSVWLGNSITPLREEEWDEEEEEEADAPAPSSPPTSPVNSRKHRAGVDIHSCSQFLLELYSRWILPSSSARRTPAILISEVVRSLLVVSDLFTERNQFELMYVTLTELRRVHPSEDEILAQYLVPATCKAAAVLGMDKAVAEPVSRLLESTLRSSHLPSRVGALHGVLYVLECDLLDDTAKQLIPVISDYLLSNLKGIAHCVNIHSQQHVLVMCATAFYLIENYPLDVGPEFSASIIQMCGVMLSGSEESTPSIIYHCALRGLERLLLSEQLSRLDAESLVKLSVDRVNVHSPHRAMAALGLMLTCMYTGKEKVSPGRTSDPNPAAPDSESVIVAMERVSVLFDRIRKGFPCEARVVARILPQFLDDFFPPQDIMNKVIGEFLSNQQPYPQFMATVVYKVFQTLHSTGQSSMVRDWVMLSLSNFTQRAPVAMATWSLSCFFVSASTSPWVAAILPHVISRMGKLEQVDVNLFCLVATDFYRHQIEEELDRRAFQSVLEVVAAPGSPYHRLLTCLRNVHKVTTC
Pf apPOL block: Pf-apPOL DNA polymerase inhibition; Recombinant Pf-apPOL, molecular beacon fluorescence, 1.5 h; inhibition, % at 10 µM; 0.25% of 210,000 active; AID 1794808
Active calls of the source: *; . = not tested or not shown; + = active, no number. The list is not random: actives were taken first. Their share in the collection is about 3.5%. No stated cut-off is given here; in the data, active means inhibition above about 50%; inactive means the rest.

SMILES	mHTT-CaM PPI inh	Pf apPOL block
Cn1ccc(-c2ccnc(NN)n2)n1	99.5*	.
Cc1ccc(C)c(S(=O)(=O)N=C2C=CC(=O)c3ccccc32)c1	96.0*	-2.7
CCn1cc2c3c(cccc31)CN(C(=O)Nc1ccc(OC)cc1OC)CC2	26.8	-3.2
O=C(O)C1CC(=O)N(c2ccc(Cl)cc2)C1 (stereo unspecified)	-2.2	-3.1
Cc1ccc(C)c(C2=NN(C(=O)CN3CCOCC3)C(c3ccc(Cl)cc3)C2)c1 (stereo unspecified)	49.2	-3.7
CC1=NN(c2ccccc2)C(=O)/C1=C/c1ccc(-c2ccc(Cl)c(C(=O)O)c2)o1	77.0*	-3.2
Cc1c(-c2nc(-c3ccncc3)no2)cccc1[N+](=O)[O-]	4.6	-3.8
C#CCOc1ccc(/C=N\n2cnnc2N/N=C/c2ccc(OCC#C)c(OC)c2)cc1OC	+	.
CN(C)C1CN(C(=O)c2ccc(C#N)cc2)CCC1(O)c1ccccc1 (stereo unspecified)	0.1	26.7
N#Cc1cccc(C(=O)Nc2ccc3cn[nH]c3c2)c1	-1.0	2.6
Cc1ccc(S(=O)(=O)N2CCC3(CC2)NC(Cc2ccccc2)C(=O)N3C)cc1 (stereo unspecified)	21.1	-0.5
O=C(NCC(O)(c1ccccc1)C(F)(F)F)c1ccc2c(c1)OCO2 (stereo unspecified)	-9.7	-7.0
CCOc1cc(/C=C2\Sc3ccccc3C2=O)cc(I)c1O	71.0*	-5.5
O=C1CCCC2=C1C(c1ccncc1)n1nc(-c3cccc(Cl)c3)nc1N2 (stereo unspecified)	55.5*	-2.7
Cc1cccc(C(=O)N2CCc3cn(C)c4cccc(c34)C2)c1	19.0	-6.9
Cc1cccc(N2CCN(C(=O)c3cccc([N+](=O)[O-])c3C)CC2)c1C	-1.1	-4.2
NNc1nc(N)c2c(n1)-c1ccccc1CC21CCCCC1	100.3*	-4.2
Clc1ccc(-c2nc(NC3CC3)c3ccccc3n2)cc1	-62.1	-1.8
Cc1ccc(CNC(=O)C(=O)Nc2cccc(F)c2)cc1	1.7	-23.9
CCOc1cc(/C=C2/C(=O)ON=C2C)ccc1OCc1ccccc1F	44.0	-1.4
O=C1Nc2cc(C(=O)N3CCN(c4ccc(Cl)cc4)CC3)ccc2N2CCCCC12 (stereo unspecified)	26.6	2.2
CN(C)c1ccc(-c2noc(-c3ccc(Br)cc3)n2)cc1	78.6*	-0.6
Cc1ccc(NC(=O)CSc2nnc3c(n2)[nH]c2ccccc23)cc1Cl	53.0*	3.4
CCn1ccc2ccn(Cc3nc(C4CC4)no3)c(=O)c21	2.9	-3.4
O=C(c1nn2c(c1Cl)NC(c1cccs1)CC2C(F)(F)F)N1CCCC1 (stereo unspecified)	12.0	-5.7
SMILES	mHTT-CaM PPI inh	Pf apPOL block
CC(C)(C)c1ccccc1OCC(=O)NN	-5.3	3.2
CC1C/C(=C\c2cccn2C)C(=O)/C(=C/c2cccn2C)C1 (stereo unspecified)	99.0*	-0.6
O=C(Cc1csc(NC(=O)c2cnccn2)n1)NCc1ccco1	38.2	4.1
COCCNc1nc(SCC(=O)c2ccc(O)c(O)c2)nc2ccccc12	12.0	-2.4
CCOC(=O)N1CCc2c(sc(N)c2C(=O)Nc2cc(OC)ccc2OC)C1	53.6*	-8.5
O=C(c1cccs1)N1CCCCC1c1nc(-c2ccncc2)no1 (stereo unspecified)	-7.4	-3.4
O=C(c1ccc(F)cc1F)N1CCN(c2ccc3nncn3n2)CC1	-9.6	-3.9
Cc1cc(I)ccc1NS(=O)(=O)c1ccc(F)cc1	-14.5	0.5
CCOc1cc(/C=C2\C(=O)ON=C2C)cc(Cl)c1OCc1ccccc1F	96.0*	-1.2
CSc1ccc(CN2CCN(c3cnn4c(C)nnc4c3)CC2)cc1	15.6	11.3
Nc1nnc(SCC(=O)n2c3c(c4c2CCCC4)CCCC3)s1	3.6	-1.0
O=C1CSC(c2cn(-c3ccccc3)nc2-c2ccccc2)N1Cc1cccnc1 (stereo unspecified)	30.0	-4.4
CCCN1CCN(c2ncc3c(n2)CCN(Cc2cccc(C)c2)C3)CC1	13.3	-6.8
Cc1ccccc1C(=O)N1CCc2c(c(C(=O)NCc3ccc(F)cc3)nn2C)C1	35.5	-12.1
O=C(c1ccc([N+](=O)[O-])cc1)N1N=C(C(F)(F)F)CC1(O)c1ccncc1 (stereo unspecified)	26.0	-5.7
CSc1ccc(NC(=O)N2CCN(C3=CC4=NC(C)CN4C=N3)CC2)cc1 (stereo unspecified)	10.7	2.4
Cc1onc(-c2ccccc2)c1CN1C(=O)c2ccccc2S1(=O)=O	.	6.7
Cc1ccccc1NC(=O)CN1C(=O)CC(c2ccccc2)=Nc2cccnc21	-5.2	12.6
CCN1CCn2cc(C(=O)N3CCN(c4ccccc4)CC3)nc2C1	4.6	-2.2
O=C(Cc1ccccc1)Nc1cc(-c2nc3ncccc3o2)ccc1Cl	0.0	-6.3
CCS(=O)(=O)N1CCCC(OCc2nc(-c3ccccc3)no2)C1 (stereo unspecified)	-17.8	-8.0
Cc1ccc(C2CN(S(=O)(=O)c3ccc(F)c(F)c3)CCN2C)cc1 (stereo unspecified)	-3.3	8.4
O=C(C1CCCCC1)N1CCCC(c2ccnc(Nc3cccc(F)c3)n2)C1 (stereo unspecified)	72.2*	-2.7
Cc1ccc(/C=C(\C#N)c2nc3ccc(C)cc3[nH]2)cc1	-12.2	1.0
O=C1CN(C(=O)CCC2CCCC2)C(c2ccc(F)cc2)c2cc(F)ccc2N1 (stereo unspecified)	15.0	-4.8
SMILES	mHTT-CaM PPI inh	Pf apPOL block
Cc1ncn(-c2ccc(CNC(=O)c3ccc4c(c3)OCO4)cc2)c1C	15.5	1.1
N#Cc1cccc(-c2cn3c(n2)N(C(=O)c2ccccc2F)CCC3)c1	19.9	-1.3
CCOc1ccc(-c2csc(NC(=O)c3cncc(Br)c3)n2)cc1	1.0	-6.1
COc1ccc(-c2nnc(NC(=O)CS(=O)(=O)c3ccc(F)cc3)o2)c(OC)c1	31.5	4.0
COc1ccc(CNc2cc(-c3ccccc3)ccc2OC)cc1O	76.0*	-5.1
CNC(=O)N1CCCN(C2CCN(Cc3ccc(F)cc3)C2=O)CC1 (stereo unspecified)	1.0	1.0
Clc1ccccc1C1Cn2cnc(-c3nc(-c4ccccn4)no3)c2CO1 (stereo unspecified)	100.2*	-0.2
O=C(CN1C(=O)c2ccccc2S1(=O)=O)N1CCCCC1	0.9	-2.0
CCSc1ccsc1C1C(C#N)=C(N)N(c2ccc([N+](=O)[O-])cc2)C2=C1C(=O)CCC2 (stereo unspecified)	51.0*	5.0
CCc1ccccc1NC(=O)c1cc([N+](=O)[O-])nn1Cc1ccccc1	3.0	-5.8
CC(C)CN(CC(C)C)S(=O)(=O)c1ccc(C(=O)Nc2nc(-c3ccccn3)cs2)cc1	52.0*	-3.8
COc1ccc(OC)c(-c2csc(NC(=O)c3ccc([N+](=O)[O-])cc3)n2)c1	7.0	-0.9
Cc1ccsc1C(=O)N1CCC(n2nc(-c3ccsc3)ccc2=O)CC1	96.2*	2.4
Cc1nc2c(C(=O)NCCc3ccccc3)cnn2c(C)c1Cc1cccc(Cl)c1	78.0*	-8.5
CCc1[nH]nc(-c2ccccc2)c1NC(=O)CC1CCCC1	97.9*	72.4*
CCCCOc1ccc(C(=O)Oc2cc(C)[nH]c(=O)c2[N+](=O)[O-])cc1	10.0	-5.7
Cc1ccc(-c2nc3ccccc3s2)cc1NC(=O)c1ccco1	-0.4	-7.2
CC(C)(C)OC(=O)N1CCCN(C(=O)C2=CN3C=C(C(F)(F)F)C=C(Cl)C3N2)CC1 (stereo unspecified)	.	0.2
